KB-V1 cytotox: qHTS assay for MDR1-selective chemotherapeutics: Primary screen using the drug-selected MDR subline cells KB-V1. KB-V1 MDR cells viability, CellTiter-Glo, 72 h. Potency, µM (series often up to 46.1 µM), most hits filed as cytotoxic. actives 3.4% (n = 400,000). AID 1347076, 2019; further: on the % scale 0 is the no-effect control and ±100 the full control effect; nearly all actives have a fitted effect of over 60% in size
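KB-V1 MDR subline cells in DMEM (phenol-red free, 10% FBS) exposed to compounds in qHTS concentration series for 72 h at 37 degrees C. Viability read by CellTiter-Glo luminescence; concentration-effect curves fitted after normalization and correction.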
SW480 rereplic: A quantitative high throughput screen for small molecules that induce DNA re-replication in SW480 colon adenocarcinoma cells; SW480 DNA re-replication, Hoechst DNA content imaging, 48 h; Potency, µM (highest dose often 46.1 µM), for the others: at the top dose re-replication activation, actives largely listed as activators; actives 1.8% (n = 340,000); further: % of control where 0% means no effect; nearly all actives have a fitted effect of over 55% in size
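First, 250 cells per well were seeded. Next, compound or vehicle (23 nL) was pinned in, plates sat 48 hr at 37 C. Finally Hoechst was added for 40 min before fluorescence scanning.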
MCF10A rereplic: A quantitative high throughput screen for small molecules that induce DNA re-replication in MCF 10a normal breast cells; MCF 10A DNA re-replication, Hoechst nuclear intensity, 48 h; Potency, µM (top dose mostly 46.1 µM), inactives show top-dose activity, positive = re-replication, actives largely listed as activators; actives 2.9% (n = 350,000); AID 624296, 2012; further: % of control where 0% means no effect; nearly all actives have a fitted effect of over 50% in size
ELG1 DNA repair: qHTS screen for small molecules that inhibit ELG1-dependent DNA repair in human embryonic kidney (HEK293T) cells expressing luciferase-tagged ELG1; HEK293T ELG1-luciferase reporter, luminescence, 16 h; DNA damage induced by 5-fluorouridine; Potency, µM (highest dose often 46.1 µM), inactives show at the highest dose activity change, negative = inhibition, usual class: inhibitors; actives 2.3% (n = 330,000); AID 504467, 2011; further: on the % scale 0 is the no-effect control and ±100 the full control effect; nearly all actives have a fitted effect of over 55% in size
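HEK293T cells expressing luciferase-tagged ELG1 (2,000/well) received 5-Fluorouridine plus compound or DMSO for 16 hr at 37 °C. Luciferase was read by ONE-Glo luminescence after 30 min at room temperature.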
KB-3-1 cytotox: qHTS assay for MDR1-selective chemotherapeutics: Primary screen using the parental adenocarcinoma cell KB-3-1; KB-3-1 viability, CellTiter-Glo ATP luminescence, 72 h; Potency, µM (top dose mostly 46.1 µM), most hits filed as cytotoxic; actives 1.4% (n = 400,000); AID 1347075, 2019; further: on the % scale 0 is the no-effect control and ±100 the full control effect; nearly all actives have a fitted effect of over 60% in size
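Here the drug-naive KB-3-1 line serves as comparator for MDR sub-line selectivity; cells received compound titrations, 72 h at 37 °C, then CellTiter-Glo readout.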
Active calls of the source: *; i = inactive; ? = inconclusive; . = not tested or not shown; [ ] = dose if it differs, or a comment. Hits are enriched below; roughly 8.2% of the tested compounds scored in any of these assays. The call rests on the fitted dose curve; in most records, active means well fitted curve in the direction sought with a large enough effect; inconclusive means small, poorly fitted or top-dose-only effect, or another doubt; inactive means no such curve, though single readings can be large; an effect the other way counts as inactive or inconclusive. Potency means the concentration at half of the fitted maximal effect.

SMILES	KB-V1 cytotox	SW480 rereplic	MCF10A rereplic	ELG1 DNA repair	KB-3-1 cytotox
Cc1ccc2ncnc(NCc3ccco3)c2c1	i	.	.	.	?
CC1(OC(=O)C2CCCC2)C(=O)C=C2C=C(c3ccsc3)N(CC3CC3)C=C2C1=O (centres undefined)	i	-9.2%	8.9%	-12.6%	i
Cn1c(COc2ccccc2)nnc1SCc1nc2ccccc2[nH]1	?	?	?	-14.5%	i
CCOC(=O)C1=C(c2ccccc2)NC(=S)NC1c1ccc(C)c([N+](=O)[O-])c1 (centres undefined)	2.91µM*	?	?	?	i
COc1ccc(N2CCN(C(=O)CCCCCn3c(=S)[nH]c4ccc(N5CCOCC5)cc4c3=O)CC2)cc1	?	.	.	.	i
COc1ccc(NC(=O)CN(C)CC(=O)NC(=O)NC2CCCCC2)cc1	i	-1.1%	0.0%	-24.3%	i
O=C(NC1CCCC1)c1cnn2c1NC(=C1CC1)C=C2C(F)F	i	.	.	.	?
Nc1cc(N2CCCC2)c(Cl)cc1[N+](=O)[O-]	8.2µM*	-0.6%	13.7%	4.7%	?
CCN(CC)S(=O)(=O)c1csc(C(=O)Nc2ccccn2)c1	23.1µM*	3.2%	3.8%	11.0%	i
COc1ccc2[nH]c3c(c2c1)CCN1C(=O)C(CC(=O)NCc2ccco2)C[C@H](C(=O)N2CCOCC2)[C@@]31CCC1CCCC1 (some centres undefined)	i	-25.8%[9.22 µM]	?	2.9%	i
O=C(O)CCC(=O)N1CCN(c2nc(-c3ccccc3)c3ccccc3n2)CC1	i	-5.2%	20.6µM*	2.7%	i
CC(=O)N1CCc2cc(S(=O)(=O)C(C)CC(=O)Nc3ccc(OC(F)(F)F)cc3)ccc21 (centres undefined)	i	7.2%	10.2%	-2.9%	i
O=C(NCc1ccco1)c1cc(-c2ccccc2)c(N2CCOCC2)s1	i	3.9%	27.5%	20.6µM*	i
Cc1cccc(N2CCN(C(=O)c3cn(C)c(=O)c4c3c3ccccc3n4C)CC2)c1C	?	?	?	23.1µM*	?
CC(=O)Nc1ccc(S(=O)(=O)N2CCCc3ccccc32)cc1	?	4.61µM*	9.2µM*	?	i
COc1ccc2c(c1)-c1c(ssc1=S)C(C)(C)N2S(=O)(=O)c1ccc(C)cc1	5.8µM*	7.31µM*	5.17µM*	11.2%	?
Cn1cc([N+](=O)[O-])c(C(=O)Nc2ccn(C34CC5CC(CC(C5)C3)C4)n2)n1	14.6µM*	?	?	9.1%	4.61µM*
O=C(CSc1nc(-c2ccccc2)nn1C(=O)c1ccccc1)Nc1cccc([N+](=O)[O-])c1	20.6µM*	-7.9%	4.7%	-23.6%	?
COc1ccc(CN(C(C)=O)c2ccccc2C(=O)O)cc1	i	2.3%	4.8%	7.1%	i
COc1ccccc1Nc1nc(NCCC(C)C)nc(N)c1[N+](=O)[O-]	i	-5.4%	5.3%	20.6µM*	i
O=C(Nc1ccc2nc(-c3cccs3)c(-c3cccs3)nc2c1)N1CCCCC1	i	.	.	.	i
O=[N+]([O-])c1ccc2[nH]c(=S)[nH]c2c1	i	6.1%	-2.1%	.	i
COc1ccc(S(=O)(=O)N(CC(=O)Nc2ccc(C)cc2)c2ccc(C)cc2)cc1OC	?	.	.	.	i
O=C(Cn1c(COc2ccccc2)nc2ccccc21)Nc1cc(Cl)cc(Cl)c1	i	-2.2%	11.6µM*	3.4%	i
O=C(CNCc1ccccc1)Nc1ccccc1-c1ccccc1	i	-3.2%	23.1µM*	0.8%	i
SMILES	KB-V1 cytotox	SW480 rereplic	MCF10A rereplic	ELG1 DNA repair	KB-3-1 cytotox
O=C1C(=O)c2ccccc2C([O-])=C1[n+]1ccccc1	i	1.7%	-11.9%	18.3µM*	i
Cc1ccc(S(=O)(=O)N2CCC3(CC2)OCCO3)s1	i	-0.9%	-1.9%	26.3%	i
Cc1nc(SCC(=O)Nc2nc3ccccc3s2)c(C#N)c(C)c1C	i	5.8µM*	6.51µM*	5.17µM*	?
CSc1n[nH]c2nc3c(c(=O)n12)C1(CCCCC1)Cc1ccccc1-3	?	?	?	4.4%	?
Cc1nc(-c2ccc(-n3nncc3-c3ccco3)cc2)cs1	?	-82.4%	-1.8%	10.2%	i
COc1cc(/C=C2\SC(=N)N(c3ccc(F)cc3)C2=O)ccc1O	?	?	18.4µM*	?	i
Cc1cc(NC(=O)CN2CCOCC2)n(-c2nc3ccccc3s2)n1	?	9.9%	14.6µM*	.	i
N#Cc1ccc(-c2ccc(OCC(=O)NN=Cc3ccncc3)cc2)cc1	i	0.8%	16.4%	?	i
COC(=O)CSc1cc(C(=O)c2nccn2C)c2ccccc2n1	i	15.0%[9.22 µM]	7.1%	-1.5%	i
COc1nc(OC)nc(N2CCC(C(=O)NCc3ccco3)CC2)n1	?	-3.5%	6.6%	-13.7%	i
N#Cc1ccccc1OCCCN1CCC(C(O)(c2ccccc2)c2ccccc2)CC1	23.1µM*	.	.	.	?
CN(C)c1ccc(/C=C(\C#N)C(=O)c2ccccc2)cc1	i	-5.6%	2.3%	-1.8%	i
Cc1cc(Cl)c(S(=O)(=O)Nc2ccc(S(=O)(=O)N3CCOCC3)cc2)cc1OCC(N)=O	i	-68.4%	14.3%	8.0%	i
O=C(Nc1nccs1)c1ccc(COc2ccccc2Br)o1	14.6µM*	0.7%	-5.5%	-10.2%	?
COc1ccc2[nH]c(C)c(CCNC(=S)Nc3cc(C)cc(C)c3)c2c1	i	?	0.1%	-11.9%	i
COc1cc(/C=C/c2[nH]c(=O)[nH]c(=O)c2[N+](=O)[O-])ccc1OCCC(C)C	i	?	?	-6.6%	i
CN(C)S(=O)(=O)c1cccc(NC(=O)CSc2nc3ccccc3[nH]2)c1	i	1.7%	14.6%	13µM*	i
CC(C)(C)C(=O)Cn1ncc(N2CCOCC2)c(Cl)c1=O	i	-8.6%	-1.8%	24.7%	i
O=C(CSc1nc(-c2ccccc2F)nc2cc(=O)[nH]n12)Nc1cccc(C(F)(F)F)c1	i	.	.	.	i
O=C(Nc1nccs1)c1ccc(COc2ccc(Cl)cc2)o1	?	-3.5%	18.3%	.	i
COc1ccccc1CNC(=O)[C@@H]1CCCN1C(=O)C1CCN(S(=O)(=O)c2ccc(C)cc2)CC1	16.4µM*	-0.6%	0.5%	0.0%	i
O=C(Nc1nnc(-c2ccncc2)s1)NC12CC3CC(CC(C3)C1)C2	i	.	.	.	i
CC(C)=CCc1cc([C@@H]2COc3c(ccc4c3C=CC(C)(C)O4)C2)c(O)cc1O	i	4.7%	5.17µM*	.	i

Compound activity: PubChem, National Center for Advancing Translational Sciences (NCATS)
